A selection: hits, their analogues and other compounds. The true share with any hit is near 4.3%.
MITF TRPM1 HTS = activators of MITF-driven TRPM1 promoter reporter, primary screen, cell-based, SK-MEL-5, luciferase, single point. 0.75% of 300,000 active. SK-MEL-5 TRPM1-promoter luciferase, 24 h; % of positive control, neutral wells = 0. activation, % at 12.5 µM. AID 588334, 2011;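 active = mean activation of at least 80% with every replicate also reaching 80%; inconclusive = mean reaches 80% but some replicate falls short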;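 also: 0% = neutral control wells and 100% = parthenolide positive control wells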
esBAF inh = Bmi1 luciferase reporter increase in mESCs, primary screen, esBAF inhibitor project, mouse ES cells, Bmi1 luciferase knock-in, single point; 24 h; 100% = twice the neutral-well signal; reporter increase, % at 12.5 µM; 2% of 350,000 active; AID 602393, 2012; in the data active = activation above about 40%; inconclusive = no clear call, values can overlap the other calls;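 also: 0% = median of the plate's neutral control wells and 100% = double that signal; a rise in the Bmi1 reporter signal indicates esBAF inhibition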
Wnt act = Wnt/beta-catenin pathway activators, primary screen, cell-based, plate reader, single point. activation, % at 9.35 µM. 1.2% of 300,000 active. Wnt/beta-catenin reporter cell assay, activator. AID 743398, 2014; in the data active = activation above about 30%, passing the limit was not always enough; inconclusive = no clear call, values can overlap the other calls;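 also: 0% = neutral control wells and 100% = positive control wells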
MLL AF4-AF9 inh = inhibitors of AF4 peptide binding to AF9, primary screen, biochemical, AlphaScreen, biotin-AF4 peptide, FLAG-AF9, single point | Protein AF-9 (Homo sapiens), P42568 | AID 651704, 2012 | 0.47% of 350,000 active | inhibition, % at 10 µM;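 active = every replicate reaching a set inhibition limit, whatever the replicate mean, cut at about 25% in these data; inconclusive = mean inhibition reaches that limit but some replicates miss it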;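 also: 0% = plate neutral control median and 100% = total signal loss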
Target sequence (P42568 whole entry, looked up): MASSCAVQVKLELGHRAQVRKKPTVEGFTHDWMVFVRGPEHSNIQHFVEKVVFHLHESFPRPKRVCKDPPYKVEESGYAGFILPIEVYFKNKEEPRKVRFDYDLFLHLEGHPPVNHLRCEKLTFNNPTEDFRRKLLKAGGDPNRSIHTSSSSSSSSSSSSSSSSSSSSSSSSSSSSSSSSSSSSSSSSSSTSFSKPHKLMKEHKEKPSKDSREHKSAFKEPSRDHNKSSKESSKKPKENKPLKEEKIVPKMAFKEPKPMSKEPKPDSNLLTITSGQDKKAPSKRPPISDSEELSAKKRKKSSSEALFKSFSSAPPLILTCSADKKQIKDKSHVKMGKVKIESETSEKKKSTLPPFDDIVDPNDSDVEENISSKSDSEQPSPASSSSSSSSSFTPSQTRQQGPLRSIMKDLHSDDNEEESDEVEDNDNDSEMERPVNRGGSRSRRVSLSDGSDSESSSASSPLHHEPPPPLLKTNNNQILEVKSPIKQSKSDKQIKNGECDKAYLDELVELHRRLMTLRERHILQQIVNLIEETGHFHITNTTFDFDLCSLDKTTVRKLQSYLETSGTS
SMARCA2 act = SMARCA2 (BRM) function activators, primary screen, cell-based, luminescence, high throughput; 1% of 370,000 active; activation, % at 9.1 µM; MG213 cells, MMTV-luciferase reporter, dexamethasone, overnight; AID 652017, 2013; in the data active = activation above about 7.8%;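 also: 0% = vehicle wells and 100% = reference activator wells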
FGF22 binding = binders of human FGF22 protein, primary screen, FGF22 synaptogenesis inhibitor project, biophysical, thermal shift, single point. Fibroblast growth factor 22 (Homo sapiens), Q9HCT0. recombinant FGF22 thermal shift, SYPRO orange fluorescence; percent of sucrose octasulfate shift, DMSO zero. activity (Tm shift, normalised), % at 9.99 µM. 1.5% of 340,000 active. AID 651658, 2012;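 active = mean Tm shift, scaled 0 neutral to 100 positive control, at about 1.3% or above, every replicate too, limit read from the data; inconclusive = no clear call, values can overlap the other calls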
Target sequence (Q9HCT0 whole entry, looked up): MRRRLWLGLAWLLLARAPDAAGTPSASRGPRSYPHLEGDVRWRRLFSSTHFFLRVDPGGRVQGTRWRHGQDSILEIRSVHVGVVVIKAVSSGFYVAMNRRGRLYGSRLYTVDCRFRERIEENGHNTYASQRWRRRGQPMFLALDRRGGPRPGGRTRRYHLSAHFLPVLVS
* = called active by the depositor; ? = inconclusive; . = no result shown.

SMILES | MITF TRPM1 HTS | esBAF inh | Wnt act | MLL AF4-AF9 inh | SMARCA2 act | FGF22 binding
CS(=O)(=O)Nc1ccc2c(c1)[C@@H]1C[C@H](CC(=O)NCc3ccc(Oc4ccccc4)cc3)O[C@H](CO)[C@@H]1O2 | . | 8.2 | . | -0.1 | . | 0.0
CN(C)CCCn1c(=S)[nH]c2ccccc2c1=O | 4.5 | 1.2 | 0.6 | -0.6 | -2.8 | 0.5
COc1ccc(-c2csc(N)n2)cc1 | 55.9 | . | . | . | 1.7 | .
COc1ccc(C(C)(O)c2nc(-c3ccccc3)cs2)cc1 (stereo unspecified) | . | 3.4 | -1.7 | -3.4 | -2.7 | -0.3
Cc1ccc(NC(=O)c2scc3c2CCCC3)cc1 | 115.1* | . | 14.6 | -3.4 | 4.2 | 0.3
O=C(C[C@@H]1CC[C@@H](NC(=O)Nc2cc(F)ccc2F)[C@H](CO)O1)NCc1ccccn1 | . | -1.6 | . | 0.2 | . | -0.3
COc1ccccc1C=NNC(=O)C(=O)NN=Cc1ccccc1OC | 0.5 | -3.6 | -4.6 | 0.4 | -4.2 | 43.3*
COc1ccc(C)cc1NC(=O)C1CCN(S(=O)(=O)c2cccc3cccnc23)CC1 | -10.3 | 7.9 | -3.7 | 7.3 | -0.4 | -0.4
COc1cc(OC)c(S(=O)(=O)NC(C)C)cc1S(=O)(=O)NC(C)C | 1.5 | -7.3 | -1.5 | -5.9 | -4.6 | 43.2*
CC(C)NC(=O)N(C)C[C@H]1Oc2cc(C#Cc3ccc(F)cc3)ccc2S(=O)(=O)N([C@@H](C)CO)C[C@H]1C | . | -3.5 | . | 1.4 | . | -0.4
Cc1ccc(S(=O)(=O)N2CCN(C(=O)c3ccc4ccccc4n3)CC2)c(C)c1 | 38.8 | 57.7* | 11.5 | 1.6 | 2.3 | 0.0
Brc1ccc(-c2nnc(-c3ccc4c(c3)OCO4)o2)o1 | 43.2 | -2.9 | . | . | 7.1 | .
N#Cc1cc2ccccc2nc1N | -10.4 | . | -0.2 | -1.4 | 4.7 | -0.1
COc1ccc(-c2ccc3c(c2)[C@@H]2[C@@H](CCN2C(=O)Nc2ccc(F)cc2)[C@H](CO)N3C)cc1 | . | . | . | 30.0* | . | .
COc1ccc(C(=O)N=c2sc3c(C)ccc(OC)c3n2C)cc1OC | 99.0* | 36.3 | ? | 3.3 | 5.9 | 0.0
Cc1nn(-c2ccccc2)c(C)c1-c1cc(C(=O)N/N=C/c2ccc(O)cc2)[nH]n1 | -1.9 | . | 3.5 | 6.2 | 3.7 | 0.0
O=C(CSC(=S)N1CCCC1)c1cc(Br)cc(Br)c1O | . | . | . | -1.6 | 0.7 | 45.6*
O=C(N/N=C/c1ccc(OC(=O)c2ccccc2Cl)cc1)c1ccccn1 | 96.5* | . | . | . | . | .
Cc1nc(C(=O)Nc2ccccc2)sc1C1(C)CC(c2cccnc2)=NO1 (stereo unspecified) | 53.3 | 45.9* | 21.8 | 2.2 | 0.6 | -0.1
C[C@@H]1CN([C@H](C)CO)C(=O)Cc2cc(NC(=O)Nc3ccc(F)cc3)ccc2O[C@H]1CN(C)C(=O)Nc1ccc2c(c1)OCO2 | . | -0.1 | . | 1.0 | . | 0.1
CC(=O)NCCCC[C@@H]1NC(=O)[C@@H]2C[C@H](C(=O)NCc3ccc(F)cc3)[C@H](c3ccc(O)cc3)N2C1=O | . | . | . | -1.1 | . | 0.1
O=C(C[C@H]1C=C[C@H](NC(=O)Nc2ccc(F)cc2)[C@H](CO)O1)NCc1ccccn1 | . | 0.2 | . | 1.8 | . | -0.1
CCCN1C(=O)c2ccc(C(=O)Nc3nccs3)cc2C1=O | . | 43.3* | 3.5 | . | 2.2 | .
Cc1cc(C(=O)OCc2nnc(-c3ccccc3)o2)c(C)n1-c1ccccc1 | 4.2 | 26.1 | . | . | -2.9 | .
COc1ccc(CCNC(=O)C(=O)NCc2ccccn2)cc1 | -1.2 | -6.5 | 37.4* | 2.0 | -2.5 | 0.0
SMILES | MITF TRPM1 HTS | esBAF inh | Wnt act | MLL AF4-AF9 inh | SMARCA2 act | FGF22 binding
CNC(=O)C[C@@H]1CC[C@H]2[C@H](COc3ccc(NS(=O)(=O)c4cccc(F)c4)cc3C(=O)N2C)O1 | . | 1.9 | . | -1.0 | . | 0.0
Cc1cc(C)n(-c2nc3ccccc3s2)n1 | 52.6 | . | 52.0* | -1.8 | 3.1 | -0.1
O=c1cc(CO)oc(CN2CCCC2)c1O | -3.8 | -1.3 | . | . | -1.6 | .
Cc1ccc(S(=O)(=O)N2CCCCC2)cc1NC(=O)CSc1nncn1-c1ccccc1 | -8.2 | . | -3.2 | -0.3 | -1.7 | 43.2*
CCN(CC)C(=O)CN1C(=O)c2cccc3cccc(c23)C1=O | 1.8 | 0.6 | -0.6 | -0.7 | -5.8 | 43.1*
Cc1ccccc1C(=O)O/N=C(\N)c1ccccc1 | -12.4 | 40.7 | 26.9 | -1.6 | 3.6 | -0.1
Cc1ccccc1Nc1c(-c2ccccn2)nc2c(C)cccn12 | 12.1 | -0.6 | 2.7 | 34.2* | -0.3 | 0.0
COc1ccc(-c2cc(=O)c3ccccc3[nH]2)cc1 | 9.7 | 9.6 | 7.1 | -12.9 | 1.1 | -0.2
COc1ccc(NC(=O)N(C)C[C@@H]2Oc3ncc(C#CCN(C)C)cc3C(=O)N([C@@H](C)CO)C[C@@H]2C)cc1 | . | -3.4 | . | -2.8 | . | 0.0
COc1ccccc1-c1cnc2c(c1)C(=O)N([C@H](C)CO)C[C@H](C)[C@H](CN(C)C(C)=O)O2 | . | 5.2 | . | -3.1 | . | 0.1
COc1ccc2cc(N3CCCC3=O)ccc2c1 | 42.1 | 48.2* | 3.7 | -0.3 | 0.6 | -0.3
COC(=O)C(=Cc1ccc(OCc2ccc([N+](=O)[O-])cc2)c(OC)c1)C(=O)OC | -30.9 | 73.8* | . | . | -1.0 | .
CCNc1nc(N)c(C(=O)c2ccc(Cl)s2)s1 | . | 43.3* | 58.0* | . | 4.3 | .
CCN(C(=O)Cc1c(C(=O)O)n(C)c2ccccc12)c1ccc(F)cc1 | 12.1 | . | 0.0 | -1.6 | -2.7 | 43.0*
Nc1c(C(=O)Nc2ccccc2Cl)nnn1-c1ccc2c(c1)OCCO2 | 132.3* | 32.4 | 18.4 | ? | 1.9 | -0.3
Cc1ccccc1Nc1nc(N)nc(COC(=O)c2cccn2C)n1 | . | 48.2* | 66.4* | . | 7.1 | .
Cc1ccc(-c2cc(C(=O)OCC(=O)N(C)C3CCS(=O)(=O)C3)c3ccccc3n2)o1 (stereo unspecified) | 15.8 | . | 2.9 | -6.6 | 0.7 | 43.2*
Cc1nc2ccc(N=NC3=C(O)CCCC3=O)cc2s1 | 47.5 | 5.5 | . | . | 7.3 | .
CCCC#Cc1ccc([C@H]2[C@@H](CO)N3C(=O)CN(C(=O)c4ccccn4)C[C@@H]23)cc1 | . | . | . | -0.5 | . | .
Cc1ccc(/C=N/Nc2cn[nH]c(=O)n2)o1 | -4.8 | . | 15.8 | -1.3 | 5.6 | 0.1
CC=Cc1ccc2n(c1=O)C[C@@H]1[C@@H](CO)[C@H](C(=O)N3CCc4ccccc4C3)[C@H]2N1Cc1ccncc1 (mixture of isomers) | . | 1.0 | . | 2.2 | . | 1.5*
Cc1ccsc1CCNC(=O)C1CCC(=O)N(CCc2cccc(F)c2)C1 (stereo unspecified) | 94.7* | 65.4* | 26.4 | -0.3 | 4.4 | 0.0
Cc1ccc(OC(=O)c2cccc(S(=O)(=O)N3CCCC3)c2)c(-n2nc3ccccc3n2)c1 | 99.4* | . | 104.1* | . | 1.0 | .
COc1cccc(C(=O)N=c2sc3c(C)ccc(OC)c3n2C)c1 | 54.0 | 47.6* | 19.7 | -3.7 | 0.5 | 0.1
Cc1ccc(CNC(=O)COC(=O)C2CCN(S(=O)(=O)c3cccs3)CC2)cc1 | -2.5 | 2.3 | 95.8* | -0.9 | -4.7 | 0.0
Cc1ccc(NC(=O)CSc2nccn2Cc2ccco2)cc1 | 54.1 | 55.9* | 20.6 | 5.4 | 5.1 | 0.0
O=c1oc2ccccc2c2c1ncn2CCN1CCOCC1 | . | 3.5 | 43.6* | . | -2.5 | .
CCC(=O)Nc1ccc2c(c1)OC[C@H](C)N(Cc1ccncc1)C[C@H](C)[C@@H](OC)CN(C)C2=O | . | -0.1 | . | -5.7 | . | -0.2

Screens from PubChem.
